We go through eight compounds from PubChem BioAssay (NCI).

Some test systems named below: NCI-H23 lung; NCI-H226 lung; NCI-H322M lung; HOP-62 NSCLC; NCI-H460 lung; HOP-92 NSCLC; NCI-H522 lung; 786-0 renal; DU-145 prostate; K-562 leukemia; MALME-3M melanoma; MDA-MB-231 breast; RXF 393 renal; SF-268 CNS; SF-295 CNS; SF-539 CNS; UACC-257 melanoma; M14 melanoma; A549/ATCC NSCLC; COLO 205 colon.
Holding throughout (test): NCI-60 one-dose screen, 48 h (100 = growth as untreated, 0 = no growth, -100 = all killed)
Holding throughout (settings): 10 µM unless noted

Compounds without any hit were thinned out: in the full panel of roughly 83,000, 20% have a hit.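 In brief: 96-well plates, 48 h treatment, single concentration, percent growth endpoint.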 Unmarked numbers belong to inactive results. Active and inactive are the calls of the source. Rule for the calls: active = growth percent below 10; inactive = the rest.

Regarding `CCCCCCCC/C=C\CCCCCCCCOc1ccc(CC(=O)NCC[N+](C)(C)C)cc1`, the growth in the assay on NCI-H23 lung was 67.2%; in the assay on NCI-H226 lung, 70%; in the assay on NCI-H322M lung, 85.6%; in the assay on HOP-62 NSCLC it was 24.3%; in the assay with NCI-H460 lung it was 29.9%; with HOP-92 NSCLC, 62.3%. Further, the growth was 50.7% with NCI-H522 lung; 59.6% with 786-0 renal; 75.6% in the assay with DU-145 prostate; 55.1% in the assay on K-562 leukemia; 70.2% in the assay on MALME-3M melanoma; 67.4% in the assay with MDA-MB-231 breast. Further, the growth with RXF 393 renal was -21.8% (active); with SF-268 CNS it was 68.6%; with SF-295 CNS, 77.8%; with SF-539 CNS, 66.8%; with UACC-257 melanoma it was 79.7%; in the assay on M14 melanoma, 63.7%.
With `CCn1c2ccc(O)cc2c2c(C)c3c[n+](C(C)C)ccc3c(C)c21`, the growth in the assay on NCI-H23 lung was 36.3%; in the assay on NCI-H226 lung, 66.8%; in the assay on NCI-H322M lung it was 41.8%; with NCI-H460 lung, 9.02% (active); in the assay with HOP-92 NSCLC, 51.2%; in the assay on NCI-H522 lung it was 19.9%. Further, the growth with A549/ATCC NSCLC was 69.1%; in the assay with 786-0 renal it was 56.1%; with COLO 205 colon, 13.1%; with DU-145 prostate it was 29.6%; in the assay with K-562 leukemia, 41%; in the assay on MALME-3M melanoma it was -6.64% (active). Further, the growth in the assay with MDA-MB-231 breast was 45.4%; with RXF 393 renal, 53.4%; in the assay on SF-268 CNS, 14%; in the assay with SF-295 CNS, 60.5%; in the assay with SF-539 CNS, 38.7%; with UACC-257 melanoma it was 37%. Besides, in the assay on M14 melanoma, the growth was 36.5%.
As for `Cn1ncc2ccc(-c3nc(-c4ccccc4)[nH]c3-c3n[nH]c(=O)n3C3CC3)cc21`, the growth with NCI-H23 lung is 93.7%; in the assay on NCI-H226 lung, 97.7%; in the assay with NCI-H322M lung, 111%; in the assay with NCI-H460 lung it was 99.4%; in the assay with HOP-92 NSCLC, 61.3%; in the assay on NCI-H522 lung, 81.5%. The growth in the assay with A549/ATCC NSCLC was 93.7%; in the assay on 786-0 renal, 88.8%; with COLO 205 colon it was 109%; in the assay with DU-145 prostate it was 106%; with K-562 leukemia, 101%; in the assay on MALME-3M melanoma it was 95.6%. Also, the growth was 98% with MDA-MB-231 breast; 106% in the assay with RXF 393 renal; 102% with SF-268 CNS; 101% in the assay on SF-295 CNS; 97.6% in the assay on SF-539 CNS; 94.9% with UACC-257 melanoma. For the same compound, the growth in the assay with M14 melanoma is 88.4%.
For the compound `O=C1CCCc2nc3sc4c(=O)n(-c5ccccc5Cl)nnc4c3cc21`, the growth was 101% in the assay with NCI-H23 lung; 89.1% with NCI-H226 lung; 101% with NCI-H322M lung; 94.3% in the assay on HOP-62 NSCLC; 100% in the assay on NCI-H460 lung; 94.9% in the assay with HOP-92 NSCLC. Moreover, the growth in the assay with NCI-H522 lung was 74.5%; with 786-0 renal, 86.6%; in the assay on COLO 205 colon, 105%; in the assay on DU-145 prostate, 111%; in the assay on K-562 leukemia, 102%; with MALME-3M melanoma, 102%. Also, the growth is 93.6% in the assay on MDA-MB-231 breast; 91.2% in the assay with RXF 393 renal; 103% in the assay with SF-268 CNS; 95.1% in the assay with SF-295 CNS; 103% with SF-539 CNS; 85.3% in the assay with UACC-257 melanoma. Moreover, the growth in the assay with M14 melanoma was 106%.
`CCOC(=O)n1cc(-c2nonc2-c2cn(C)c3ccccc23)c2ccccc21`: the growth is 55% in the assay on NCI-H23 lung; 75.4% in the assay with NCI-H226 lung; 44% in the assay on NCI-H322M lung; 14.5% with NCI-H460 lung; 54.4% in the assay on HOP-92 NSCLC; 18.4% in the assay with NCI-H522 lung. Further, the growth with A549/ATCC NSCLC was 40.1%; in the assay on 786-0 renal it was 48%; in the assay on COLO 205 colon, 24.3%; with DU-145 prostate it was 57.2%; in the assay with K-562 leukemia, 11.2%; in the assay on MALME-3M melanoma, 41%. For the same compound, the growth with MDA-MB-231 breast was 46%; with RXF 393 renal, 63.5%; in the assay on SF-268 CNS, 54%; in the assay with SF-295 CNS, 27.8%; in the assay with SF-539 CNS, 21.9%; in the assay with UACC-257 melanoma, 68.9%. Moreover, the growth with M14 melanoma is 21.5%.
In the case of `CCCCCCCC/C=C\CCCCCCCCOc1ccccc1CC(=O)NCC[N+]1(C)CCCCC1`, the growth in the assay with NCI-H23 lung is 58.9%; in the assay with NCI-H226 lung, 67.1%; in the assay with NCI-H322M lung, 96.5%; in the assay with NCI-H460 lung, 50.4%; in the assay on HOP-92 NSCLC it was 48.1%; in the assay on NCI-H522 lung it was 38%. Further, the growth was 66.3% in the assay on A549/ATCC NSCLC; 96.8% in the assay on 786-0 renal; 23% in the assay with COLO 205 colon; 67.1% with DU-145 prostate; 36.3% in the assay on K-562 leukemia; 69.8% in the assay on MALME-3M melanoma. Moreover, the growth is 59.8% with MDA-MB-231 breast; 28.6% in the assay on RXF 393 renal; 39.2% in the assay with SF-268 CNS; 97.4% with SF-295 CNS; 95.1% in the assay on SF-539 CNS; 61.5% in the assay with UACC-257 melanoma.
`CCOC(=O)c1c(NC(=O)CSc2n[nH]c3nc4ccccc4n23)sc(CC)c1C`: the growth with NCI-H23 lung is 98.6%; with NCI-H226 lung, 86.7%; in the assay on NCI-H322M lung, 107%; with NCI-H460 lung, 106%; in the assay with HOP-92 NSCLC it was 63.6%; with NCI-H522 lung, 87%. Also, the growth in the assay on A549/ATCC NSCLC is 102%; in the assay with 786-0 renal, 98.4%; with COLO 205 colon, 114%; with DU-145 prostate, 112%; in the assay on K-562 leukemia it was 117%; with MALME-3M melanoma it was 138%. The growth in the assay on MDA-MB-231 breast is 90.3%; in the assay on RXF 393 renal, 96.1%; with SF-268 CNS, 108%; in the assay on SF-295 CNS, 91%; in the assay with SF-539 CNS it was 111%; in the assay with UACC-257 melanoma, 113%. The growth with M14 melanoma was 116%.
On to `COc1ccc(C2=Nc3c/c(=C\c4c(O)[nH]c5cc(Cl)ccc45)ccc3=N2)cc1`, for which the growth with NCI-H23 lung was 68.1%; with NCI-H226 lung it was 84.1%; in the assay on NCI-H460 lung it was 93.6%; in the assay with HOP-92 NSCLC, 77.9%; in the assay on NCI-H522 lung it was 46%; with A549/ATCC NSCLC it was 74.9%. Also, the growth is 90.8% in the assay on 786-0 renal; 3.61% (active) in the assay on COLO 205 colon; 76.8% in the assay with DU-145 prostate; 48.8% in the assay on K-562 leukemia; 72.6% in the assay with MALME-3M melanoma; 69.2% in the assay on MDA-MB-231 breast. Also, the growth in the assay on RXF 393 renal was 38.1%; in the assay with SF-268 CNS, 89.7%; in the assay with SF-295 CNS it was 57.9%; in the assay with SF-539 CNS, 64.8%; with UACC-257 melanoma it was 74.5%; with M14 melanoma, 50.5%.
